# According to PubChem BioAssay (Tox21):
# “And” between values parts separate entries of the source, which are not always exact repeats. Equal values may be shown once. Records with an inconclusive call do not appear. Where a call stands in place of a potency, no number is given. A structure can be active in one record and inactive in another. The source made the active and inactive calls. Calls follow the shape of the full dose curve.
# Test: p53 small molecule agonists, cell-based qHTS assay with human liver microsomes: qHTS cell viability counter screen (AID 1963579); also: potency is read from the fitted curve at half-maximal effect
# Conditions: p53RE-bla HCT-116 viability, ATP luminescence, 16 h, HLM; series mostly up to 66 µM
# In short: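 After the 460/530 nm beta-lactamase read, CellTiter-Glo was added to the same wells and luminescence measured after 30 min at room temperature, giving viability of p53RE-bla cells treated 16 h with compounds plus microsomes and NADPH.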
# Also: nearly all actives have a fitted effect of over 45% in size.
Compound,Potency,"activity change, negative = cytotoxicity"
CCCCCCCCCCCCN,inactive and 40.8 µM (active),
CC(O)CC(C)(C)O (stereo not drawn),inactive,
O=C(c1ccc(O)cc1)c1ccc(O)cc1O,inactive,
CCNc1ccccc1,inactive,
Nc1ccc(O)c(C(=O)O)c1,inactive,
O=C1CCc2ccccc2O1,inactive,
CC(=O)CCC=C(C)C,inactive,
CCO[Si](CCCNC(N)=O)(OCC)OCC,inactive,
C=C(C)C(=O)OCCOC(=O)C(=C)C,inactive,
C#C[C@]1(O)CC[C@H]2[C@@H]3CCC4=Cc5oncc5C[C@]4(C)[C@H]3CC[C@@]21C,inactive,
CC1(C)NC(=O)N(c2ccc([N+](=O)[O-])c(C(F)(F)F)c2)C1=O,inactive,
O=S(=O)(O)c1ccc(O)cc1,inactive,
CC(=O)Oc1c(C)c(C)c2c(c1C)CC[C@@](C)(CCC[C@H](C)CCC[C@H](C)CCCC(C)C)O2,inactive,
CC1(C)NC(=O)NC1=O,inactive,
C[N+](C)(C)CCCCCC[N+](C)(C)C,inactive,
CCCCCC/C=C/CCCCCCCC(=O)O,inactive,

Compound,Potency,"activity change, negative = cytotoxicity"
C/C=C1/CC2C=CC1C2 (stereo not drawn),inactive,
COC(=O)c1ccccc1O,inactive,
CC(C)=CCO,inactive,
Cc1ccc(C)c(OCCCC(C)(C)C(=O)O)c1,inactive,
C=C(C)C(=O)OCC(CC)(COC(=O)C(=C)C)COC(=O)C(=C)C,inactive,
S=c1nc[nH]c2nc[nH]c12,inactive,
CC(C)(CO)CO,inactive,
N=C(N)c1ccc(OCCCCCOc2ccc(C(=N)N)cc2)cc1,inactive,
CCCCCCCC(=O)OCC(O)CO (stereo not drawn),inactive,
CCCCCCCCCCCCCC(=O)O,inactive,
O=C(OCc1ccccc1)c1ccccc1,inactive,
CN(C)c1ccc(C(=C2C=CC(=[N+](C)C)C=C2)c2ccccc2)cc1,14.5 µM (active) [middle of 4 runs],
Cc1ccc(C(=O)O)o1,inactive,
O=[Se](O)O,,-2.48% [at 13.5 µM] (inactive)
CC(=O)c1nccs1,inactive,
Cc1cc(C2(c3cc(C)c(O)cc3C)OS(=O)(=O)c3ccccc32)c(C)cc1O,inactive,

# Test: p53 small molecule agonists, cell-based qHTS assay with rat liver microsomes: qHTS cell viability counter screen (AID 1963580)
# Conditions: p53RE-bla HCT-116 + rat microsomes, ATP viability, 16 h; series mostly up to 66 µM
# In short: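 HCT-116 p53RE-bla, 4,000 cells/well, 5 h pre-incubation; cpd + rat liver microsomes 0.5 mg/mL + NADPH 0.5 mg/mL (final); 16 h, 37 C; CellTiter-Glo, 30 min RT; luminescence.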
row,Compound,Potency
1,CCCCCCCCCCCCN,inactive
2,CC(O)CC(C)(C)O (stereo not drawn),inactive
3,O=C(c1ccc(O)cc1)c1ccc(O)cc1O,inactive
4,Nc1ccc(O)c(C(=O)O)c1,inactive
5,O=C1CCc2ccccc2O1,inactive
6,CC(=O)CCC=C(C)C,inactive
7,CCO[Si](CCCNC(N)=O)(OCC)OCC,inactive
8,C=C(C)C(=O)OCCOC(=O)C(=C)C,inactive
9,C#C[C@]1(O)CC[C@H]2[C@@H]3CCC4=Cc5oncc5C[C@]4(C)[C@H]3CC[C@@]21C,inactive
10,O=S(=O)(O)c1ccc(O)cc1,inactive
11,CC(=O)Oc1c(C)c(C)c2c(c1C)CC[C@@](C)(CCC[C@H](C)CCC[C@H](C)CCCC(C)C)O2,inactive
12,CC1(C)NC(=O)NC1=O,inactive
13,C[N+](C)(C)CCCCCC[N+](C)(C)C,inactive
14,CCCCCC/C=C/CCCCCCCC(=O)O,inactive
15,CC(C)=CCl,inactive
16,C/C=C1/CC2C=CC1C2 (stereo not drawn),inactive
17,COC(=O)c1ccccc1O,inactive
18,CC(=O)Oc1ccc(C)cc1,inactive

row,Compound,Potency
1,CC(C)=CCO,inactive
2,Cc1ccc(C)c(OCCCC(C)(C)C(=O)O)c1,inactive
3,C=C(C)C(=O)OCC(CC)(COC(=O)C(=C)C)COC(=O)C(=C)C,inactive
4,S=c1nc[nH]c2nc[nH]c12,inactive
5,CC(C)(CO)CO,inactive
6,NC(CO)(CO)CO,inactive
7,N=C(N)c1ccc(OCCCCCOc2ccc(C(=N)N)cc2)cc1,inactive
8,CCCCCCCC(=O)OCC(O)CO (stereo not drawn),inactive
9,CCCCCCCCCCCCCC(=O)O,inactive
10,O=C(OCc1ccccc1)c1ccccc1,inactive
11,O=[Se](O)O,inactive
12,CC(=O)c1nccs1,inactive
13,Cc1cc(C2(c3cc(C)c(O)cc3C)OS(=O)(=O)c3ccccc32)c(C)cc1O,inactive
14,CC12CCC(CC1)C(C)(C)O2,inactive
15,COc1cc(C=O)ccc1O,inactive
16,O=C(O)c1cn(-c2ccc(F)cc2)c2cc(N3CCNCC3)c(F)cc2c1=O,inactive
17,CC(=O)Nc1ccccc1,inactive

# Test: p53 small molecule agonists, cell-based qHTS assay: qHTS cell viability counter screen (AID 1963581); also: potency is read from the fitted curve at half-maximal effect
# Conditions: p53RE-bla HCT-116 viability, ATP luminescence, 16 h; series mostly up to 66 µM
# In short: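 p53RE-bla HCT-116 cells, compounds added 5 h after plating and incubated 16 h at 37 C. Cytotoxicity measured in the same wells as intracellular ATP by CellTiter-Glo luminescence after 30 min at room temperature.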
row,Compound,Potency
1,CCCCCCCCCCCCN,inactive
2,O=C(c1ccc(O)cc1)c1ccc(O)cc1O,inactive
3,CCNc1ccccc1,inactive
4,Nc1ccc(O)c(C(=O)O)c1,inactive
5,O=C1CCc2ccccc2O1,inactive
6,CC(=O)CCC=C(C)C,inactive
7,CCO[Si](CCCNC(N)=O)(OCC)OCC,inactive
8,C=C(C)C(=O)OCCOC(=O)C(=C)C,inactive
9,C#C[C@]1(O)CC[C@H]2[C@@H]3CCC4=Cc5oncc5C[C@]4(C)[C@H]3CC[C@@]21C,inactive
10,O=S(=O)(O)c1ccc(O)cc1,inactive
11,CC(=O)Oc1c(C)c(C)c2c(c1C)CC[C@@](C)(CCC[C@H](C)CCC[C@H](C)CCCC(C)C)O2,inactive
12,CC1(C)NC(=O)NC1=O,inactive
13,C[N+](C)(C)CCCCCC[N+](C)(C)C,inactive
14,CCCCCC/C=C/CCCCCCCC(=O)O,inactive
15,CC(C)=CCl,inactive
16,C/C=C1/CC2C=CC1C2 (stereo not drawn),inactive
17,COC(=O)c1ccccc1O,inactive
18,CC(=O)Oc1ccc(C)cc1,inactive

row,Compound,Potency
1,CC(C)=CCO,inactive
2,Cc1ccc(C)c(OCCCC(C)(C)C(=O)O)c1,inactive
3,C=C(C)C(=O)OCC(CC)(COC(=O)C(=C)C)COC(=O)C(=C)C,inactive
4,S=c1nc[nH]c2nc[nH]c12,inactive
5,CC(C)(CO)CO,inactive
6,NC(CO)(CO)CO,inactive
7,N=C(N)c1ccc(OCCCCCOc2ccc(C(=N)N)cc2)cc1,inactive
8,CCCCCCCC(=O)OCC(O)CO (stereo not drawn),inactive
9,CCCCCCCCCCCCCC(=O)O,inactive
10,CN(C)c1ccc(C(=C2C=CC(=[N+](C)C)C=C2)c2ccccc2)cc1,4.08 µM (active) and 3.97 µM (active)
11,Cc1ccc(C(=O)O)o1,inactive
12,O=[Se](O)O,inactive
13,CC(=O)c1nccs1,inactive
14,Cc1cc(C2(c3cc(C)c(O)cc3C)OS(=O)(=O)c3ccccc32)c(C)cc1O,inactive
15,CC12CCC(CC1)C(C)(C)O2,inactive
16,COc1cc(C=O)ccc1O,inactive
17,O=C(O)c1cn(-c2ccc(F)cc2)c2cc(N3CCNCC3)c(F)cc2c1=O,inactive
18,CC(=O)Nc1ccccc1,inactive
